# In the library only some 7.2% were active in any assay of this set; here they are far more common.
# Lassa entry inh: inhibitors of Lassa virus binding or cell entry; Potency, µM (highest dose often 37.9 µM), for the others: top-dose activity change, negative = inhibition, most hits filed as inhibitors; hit rate 1.2% among 300,000; Lassa virus pseudotype entry inhibition, cell reporter; AID 540256; calls by dose curve; tested in HEK293 cells; also: nearly all actives have a fitted effect of over 50% in size
# HCV inhibitor: HCV inhibition; hit rate 3.4% among 340,000; Potency, µM (titrated, usually from 41.8 µM), for the others: top-dose activity change, negative = inhibition, most hits filed as inhibitors; Huh7.5.1 HCVcc-Cre infection, luciferase reporter, 44 h
#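 Cells seeded at 1,000/well and cultured 4 h, then compounds added followed by HCVcc-Cre virus (~0.5 moi). After 44 h further culture, luciferase substrate was added, plates held 15 min at room temperature, and luminescence read for 15 sec.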
# RE007 growth inh: less growth of the S. pombe RE007 Vpr strain; S. pombe RE007 Vpr strain, BacTiter-Glo ATP luminescence, 24 h; Potency, µM (series often up to 92.2 µM), inactives show at the top dose activity change, negative = less growth, usual class: inhibitors; hit rate 0.21% among 360,000; AID 651644; active = well fitted falling curve with a large enough effect; inconclusive = small, poorly fitted or top-dose-only effect; inactive = no such curve, though single readings can be large or run the other way; also: nearly all actives have a fitted effect of over 50% in size
#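 Fission yeast RE007 carrying one integrated HIV-1 vpr copy, seeded at OD 0.01 in PMG+AL medium with 23 nL pinned compound. Grown 24 h at 30 degrees; viability read by BacTiter-Glo luminescence after 5 min.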
# Sm TGR inh: blocks Schistosoma mansoni thioredoxin glutathione reductase; Q962Y6; purified TGR, DTNB reduction, TNB absorbance 405 nm; Potency, µM (titrated, usually from 114 µM), for the others: at the highest dose activity change, negative = inhibition, most hits filed as inhibitors; hit rate 3% among 360,000; AID 485364; also: nearly all actives have a fitted effect of over 60% in size
#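 First, TGR (20 nM dispensed) and NADPH were mixed with compound. Second, a 15 min room-temperature incubation followed. Third, further NADPH and then DTNB were added to start the reaction. Finally, TNB absorbance was monitored kinetically.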
# FMDV inh: blocks foot and mouth disease virus | FMDV antiviral cell-based qHTS | Potency, µM (series often up to 57.9 µM), inactives show top-dose activity change, negative = inhibition, usual class: inhibitors | hit rate 1.2% among 410,000 | AID 1159524; calls by dose curve; tested in HEK293T cells; also: read-out not given here; nearly all actives have a fitted effect of over 45% in size
# Marburg entry inh: blocks Marburg virus binding to or entry into cells; hit rate 1.8% among 300,000; AID 540276; Marburg virus pseudotyped entry inhibition, cell reporter; Potency, µM (top dose mostly 37.8 µM), for inactives: at the top dose activity change, negative = inhibition, most hits filed as inhibitors; calls by dose curve; tested in HEK293 cells
# * hit, by the source's call; ? = inconclusive; / = no result shown; [ ] = another dose, or the depositor's remark. Unless noted, calls follow the shape of the dose curve; as a rule, active = well fitted curve in the direction sought with a large enough effect; inconclusive = small, poorly fitted or top-dose-only effect, or another doubt; inactive = no such curve, though single readings can be large; an effect the other way counts as inactive or inconclusive. % is scaled to controls: 0 for no effect and ±100 for the full control effect; potency is read from the fitted curve at half-maximal effect.
SMILES,Lassa entry inh,HCV inhibitor,RE007 growth inh,Sm TGR inh,FMDV inh,Marburg entry inh
COc1ccc(S(=O)(=O)Nc2cccc(-c3ccc(N4CCCC4)nn3)c2)c(OC)c1,-5.8%[46.1 µM],/,/,-0.3%,32.5%,/
CCOc1ccc(OCC)c(NC(=O)C(NS(=O)(=O)c2cccs2)c2ccccc2)c1 (configuration not stated),-24.3%[46.1 µM],/,/,4.5%,-10.4%,30.4%[46.1 µM]
Cc1[nH][nH]c(=O)c1C(c1c(C)[nH][nH]c1=O)c1cn(C)c2ccccc12,-8.4%,4.0%,-5.8%,-6.1%,-19.4%,-16.0%[46.1 µM]
Cc1cccc(/C=C/c2nc3ccccc3c(=O)[nH]2)c1,3.55µM*,-8.3%,14.3%,/,38.0%,?
COc1ccc(S(=O)(=O)Nc2cc3c(C(C)=O)c(C)oc3c3ccccc23)cc1,?,17.8µM*,-15.8%,-14.9%,0.2%,?
CN(C(=O)/C=C/c1ccco1)c1ccccc1C(=O)O,/,-2.8%,-0.4%,3.55µM*,16.4%,/
COCCn1nnnc1C(c1ccc(O)c(OC)c1)N1CCc2ccccc2C1 (configuration not stated),16.1%,-3.1%,19.3%,0.355µM*,-21.1%,?
O=C(c1csnn1)N1CCC2(CCCN(c3ccccn3)C2)CC1,/,/,/,/,-2.4%,/
COc1cccc(NC(=O)CN(C)CC(=O)Nc2cccc(C(F)(F)F)c2)c1,?,-20.5%,-2.8%,1.1%,-17.3%,?
COc1ccccc1CNC(=O)C(NS(=O)(=O)c1cccs1)C(C)C (configuration not stated),4.8%[46.1 µM],/,/,6.0%,-19.3%,?
CCOC(=O)c1c(NC(=O)c2cc3nc(-c4ccc(OC)cc4)cc(C(F)(F)F)n3n2)sc2c1CCC(C)C2 (configuration not stated),-0.7%[46.1 µM],/,/,-5.7%,-1.9%,/
O=C(c1cc(F)ccc1F)C1CCCN(Cc2cc(Cl)ccc2O)C1 (configuration not stated),-1.1%,?,0.0%,-17.2%,?,2.4%
Cc1ccc(C2(C)CC(C)(C)N(C(=O)CSc3nnc(C)s3)c3ccccc32)cc1 (configuration not stated),7.94µM*,?,7.1%,0.1%,?,?
COc1cccc(Oc2ccc(N)cn2)c1,12.8%,?,-15.4%,-27.7%,14.5%,26.1%
Cc1ccc(S(=O)(=O)N(C)c2ccc(C(=O)Nc3ccccn3)cc2)cc1,-10.3%,-24.2%,6.9%,-1.8%,?,12.6%
CN(C)C(=O)c1cc(CNCc2ccc(C(F)(F)F)cc2)cc(NC(=O)c2ccccn2)c1,/,/,/,/,0.5%,/
COC(=O)c1c(N2C(=O)[C@H]3[C@@H](C2=O)[C@]2(C(=O)Nc4c2ccc(C)c4C)N2CCC[C@@H]32)sc(C)c1C,-10.8%,?,/,56.2µM*,?,?
Cc1cc(NS(=O)(=O)c2ccc(NC(=O)COc3ccccc3Br)cc2)no1,3.6%[46.1 µM],/,/,1.1%,5.9%,0.8%[46.1 µM]
O=C(CSc1nnc(-c2ccccn2)o1)Nc1ccccc1F,?,/,6.8%,-0.2%,12.2%,?
Cc1ccccc1Cc1c(C)nc2nc(SCC(=O)NCCc3ccc(Cl)cc3)nn2c1C,?,/,/,?,?,-2.1%[46.1 µM]
O=C(NCCO)c1cc2c([nH]c3ccccc32)c(-c2ccccc2)n1,-11.5%,?,2.6%,-5.9%,-3.8%,-1.0%
C=CCn1c(C)cc(C(=O)CN2C(=O)c3ccccc3S2(=O)=O)c1C,?,19.2%,36.3%,-10.4%,39.8µM*,?
C#CCN(C[C@@H]1[C@@H](OC(=O)NC2CC2)[C@@H](OC(=O)NC2CC2)Cn2c(=O)n(CCCCCC)c(=O)n21)S(=O)(=O)c1ccc(C)cc1,/,/,-5.2%,/,?,/
c1ccc(Nc2nc(-c3ccccc3)ns2)cc1,?,?,6.5%,2.2%,2.5%,10µM*
COc1ccc(/C=N/NC(=O)Nc2cccc3nsnc23)cc1OC,1.3%,5.62µM*,-1.9%,-7.7%,-28.7%,15.1%
SMILES,Lassa entry inh,HCV inhibitor,RE007 growth inh,Sm TGR inh,FMDV inh,Marburg entry inh
COc1ccc(C(=O)C2CCCN(C(=O)CCc3scnc3C)C2)c(C)c1 (configuration not stated),-21.6%[46.1 µM],?,15.3%,31.6µM*,-19.1%,4.5%[46.1 µM]
O=C(NCCO)c1cc2c([nH]c3ccccc32)c(-c2ccc(F)cc2)n1,-23.8%,11.2µM*,0.8%,-12.9%,-19.8%,-28.2%[46.1 µM]
CCN(CC)S(=O)(=O)c1ccc(N2CCOCC2)c(NC(=O)C(=O)c2c(-c3ccccc3)cc3ccccn23)c1,?,14.1µM*,15.6%[3.69 µM],0.4%,15.3%,?
Cc1ccc(S(=O)(=O)N(C)c2cc(S(=O)(=O)N3CCC(C)CC3)c(C)cc2C)cc1,?,10µM*,-6.2%,8.9%,?,?
COc1c(CC=C(C)C)c(O)cc2oc(=O)c3c4ccc(O)cc4oc3c12,/,3.98µM*,-6.2%,/,5.7%,/
Cn1c(=S)oc2ccccc21,5.3%,10.7%,2.4%,6.0%,-1.0%,2.1%[46.1 µM]
Nc1nc(Cl)cc(Sc2ccc3ccccc3c2)n1,10µM*,-20.0%,-2.1%,-0.5%,-15.5%,-25.5%
Cc1ccccc1NC(=O)C(Cc1ccccc1)N1Cc2ccccc2C1=O (configuration not stated),4.4%[46.1 µM],/,/,0.4%,-2.3%,/
Cc1ccc(C(=O)N2C(=O)C(c3ccccc3)Oc3ccccc32)cc1 (configuration not stated),?,-26.7%,24.5%,0.0%,7.2%,7.94µM*
CN1CCN(c2ncc3nc(-c4ccccc4)c(=O)n(C)c3n2)CC1,/,/,/,/,9.7%,/
COCCn1c(=O)[nH]c2cc(C(=O)N3CCN(c4cccc(Cl)c4)CC3)ccc2c1=O,?,?,3.2%,-12.0%,?,?
COC(=O)c1cn[nH]c1NC(=S)Nc1ccccc1C,?,10.6%,7.0%,44.7µM*,0.0%,17.6%
CC(=O)c1c(C)[nH]c(C(=O)Nc2cccc(S(=O)(=O)N3CCCCC3)c2)c1C,/,12.6µM*,0.1%,4.6%,-2.8%,/
Cc1noc(C)c1C(=O)OCC(=O)Nc1cccc(S(=O)(=O)N(C)C)c1,1.6%,6.0%,1.4%,-0.2%,14.2%,19.1%
COc1ccc(-c2csc(N(C)C(=O)c3ccco3)n2)cc1,-12.8%,5.1%,-21.3%,9.5%,48.3%,10.1%
COc1cc(-c2noc(CCCC(=O)NCc3ccco3)n2)cc(OC)c1OC,1.4%,?,30.5%,44.7µM*,-0.7%,0.4%
CSCCC(NS(=O)(=O)c1ccc(Cl)cc1)C(=O)OCC(=O)c1c(C)[nH]c2ccccc12 (configuration not stated),?,-14.3%,2.7%,-10.9%,35.5µM*,11.6µM*
CSCC[C@H](NC(=O)C1CCN(S(=O)(=O)c2ccc(C)cc2)CC1)C(=O)NCc1ccco1,-5.2%,7.0%,11.0%,44.7µM*,0.4%,14.0%
Cc1cc(N2CCCCC2)n2ncc(-c3ccc(Cl)cc3)c2n1,?,-31.3%,11.5%,-0.8%[11.4 µM],9.3%,?

# Assay outcomes deposited in PubChem BioAssay by National Center for Advancing Translational Sciences (NCATS).
